Results on 56 compounds are retold here after paper PMC4336329 (PLoS ONE, 2015).

Screen size: about 310,000 compounds; about 14,000 (4.5%) showed an effect of 50% or more. The effect is printed as a negative number. The list comes from a sample in which strong results are over-represented; it also holds similar structures and randomly drawn compounds.
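Also: peak tail current of the secondary pulse compared with the same well before compound.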

The assay deals with human ether-à-go-go-related gene (hERG) potassium channel (human, UniProt Q12809). The assay is described as follows: primary screen, population patch clamp on CHO cells stably expressing hERG; higher = less effect of the substance.
human ether-à-go-go-related gene (hERG) potassium channel, sequence (Q12809 whole entry, looked up): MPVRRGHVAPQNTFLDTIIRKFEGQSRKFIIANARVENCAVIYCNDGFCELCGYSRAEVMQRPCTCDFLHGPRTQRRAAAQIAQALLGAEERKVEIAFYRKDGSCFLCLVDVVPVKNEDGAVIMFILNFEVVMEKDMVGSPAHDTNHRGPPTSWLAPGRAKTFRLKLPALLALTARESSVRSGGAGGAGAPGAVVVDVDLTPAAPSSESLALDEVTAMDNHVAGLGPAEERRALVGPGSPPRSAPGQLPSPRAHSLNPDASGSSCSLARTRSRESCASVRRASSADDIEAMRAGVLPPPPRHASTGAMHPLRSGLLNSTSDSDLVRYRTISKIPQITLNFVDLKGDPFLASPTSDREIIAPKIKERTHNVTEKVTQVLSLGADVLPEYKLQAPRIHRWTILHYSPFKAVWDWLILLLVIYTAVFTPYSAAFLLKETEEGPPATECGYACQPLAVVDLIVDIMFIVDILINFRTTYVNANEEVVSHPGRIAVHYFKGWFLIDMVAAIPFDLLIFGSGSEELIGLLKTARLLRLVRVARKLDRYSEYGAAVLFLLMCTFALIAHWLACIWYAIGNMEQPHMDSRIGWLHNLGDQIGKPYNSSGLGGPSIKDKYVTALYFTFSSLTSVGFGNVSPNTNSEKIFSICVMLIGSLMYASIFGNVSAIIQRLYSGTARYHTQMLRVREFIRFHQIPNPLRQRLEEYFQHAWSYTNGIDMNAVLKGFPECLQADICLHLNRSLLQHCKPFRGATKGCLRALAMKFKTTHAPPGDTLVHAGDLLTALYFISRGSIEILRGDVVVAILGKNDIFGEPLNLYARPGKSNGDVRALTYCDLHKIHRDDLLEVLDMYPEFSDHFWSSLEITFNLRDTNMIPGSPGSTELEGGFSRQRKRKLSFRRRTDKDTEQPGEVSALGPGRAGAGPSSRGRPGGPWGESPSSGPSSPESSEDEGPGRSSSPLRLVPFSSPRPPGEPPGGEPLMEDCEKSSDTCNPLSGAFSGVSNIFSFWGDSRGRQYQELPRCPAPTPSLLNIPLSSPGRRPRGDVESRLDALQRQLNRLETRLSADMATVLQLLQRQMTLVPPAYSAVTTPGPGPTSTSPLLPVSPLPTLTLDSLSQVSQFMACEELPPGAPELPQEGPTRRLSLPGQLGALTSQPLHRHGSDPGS
For the compound `Cc1ccc(NC(=O)CC(C(=O)O)c2ccccc2)cc1` (centres unmarked), the “hERG current change (%, negative = inhibition) at 10uM” value was 8.15%.
With `O=C(c1ccco1)N1CCN(C(=O)c2ccccc2[N+](=O)[O-])CC1` the figure was 22.4%.
Under `COc1ccc(NC(=O)COC(=O)CCCC2=NS(=O)(=O)c3ccccc3N2)cc1Cl` stands 38.8%; under `Cc1ccc(CSc2nnc(-c3cccnc3)n2N)cc1`, 18%.
Under `CCCCc1cc(=O)oc2cc(C)cc(OCC(=O)NCc3cccnc3)c12` stands -54.1%.
Turning to `O=C(COC(=O)c1ccccc1O)Nc1cc(S(=O)(=O)N2CCCCCC2)ccc1Cl`, the “hERG current change (%, negative = inhibition) at 10uM” value is recorded as -9%.
Take `CCC(=O)c1ccc(OCC(=O)Nc2cc(S(=O)(=O)N3CCCCC3)ccc2N2CCN(CC)CC2)cc1`: the “hERG current change (%, negative = inhibition) at 10uM” value is -84.3%.
Regarding `Cc1ccsc1C(=O)N1CCN(c2ncccn2)CC1`, the “hERG current change (%, negative = inhibition) at 10uM” value is 7.76%.
As to `COc1ccc(N2CCN(S(=O)(=O)c3ccc4c(c3)NC(=O)C(C)S4)CC2)cc1` (centres unmarked), the “hERG current change (%, negative = inhibition) at 10uM” value was found to be 6.85%.
Take `COc1ccccc1C(=O)NCC(=O)OCC(=O)c1ccc2c(c1)-c1ccccc1C2`: the “hERG current change (%, negative = inhibition) at 10uM” value is given as -0.208%.
With `Cc1ccc(CN2C(=O)c3ccccc3Sc3ccc(C(=O)NCCN4CCOCC4)cc32)cc1` the figure was -15.2%; with `CCOC(=O)c1[nH]ncc1CN1CCCC(C(=O)c2cccc3ccccc23)C1` (centres unmarked), -45.8%.
`CSc1nsc(SC)c1C(N)=O`: the “hERG current change (%, negative = inhibition) at 10uM” value is recorded as 10.6%.
Regarding `COc1ccc(OC)c(N/C(=N/c2nc(C)cc(C)n2)NC(C)=O)c1`, the “hERG current change (%, negative = inhibition) at 10uM” value is on record as 14.5%.
Under `COc1cc2c(cc1OC)C(c1ccccc1)CC2=O` (centres unmarked) stands 7.03%; under `COc1ccc(OC)c(S(=O)(=O)NC(N)=NCCc2ccccc2OC)c1`, 9.89%; under `O=C(CCc1nnc(CCc2ccccc2)o1)N1CCCCC1CCn1cccn1` (centres unmarked), -51.1%.
For `CC1CCCCN1C(=O)COC(=O)c1cc(-c2cccs2)nn1-c1ccccc1` (centres unmarked), the “hERG current change (%, negative = inhibition) at 10uM” value turned out to be 0.387%.
With `NC(=O)c1ccc(NC(=O)CN2CCOCC2)cc1` the figure was 17.9%.
As to `CCn1cc(C(=O)NCC2CCCO2)c(=O)c2cc(S(=O)(=O)N3CCC(C)CC3)ccc21` (centres unmarked), the “hERG current change (%, negative = inhibition) at 10uM” value is -28.1%.
Regarding `O=C(Nc1ccc(S(=O)(=O)Nc2ncccn2)cc1)c1ccccc1NS(=O)(=O)c1ccc(F)cc1`, the “hERG current change (%, negative = inhibition) at 10uM” value is recorded as 9.91%.
With `C=CCNC(=O)COC(=O)CCC(=O)c1cccs1` the figure was 1.42%; with `O=C(Nc1ccc[n+](CC(=O)c2cccc3ccccc23)c1)c1ccccc1.[Br-]`, -58.9%; with `COc1cc(/C=N/NC(=O)c2cccc(NC(=O)c3ccccc3Cl)c2)ccc1O`, -55.6%.
On to `Cc1cccc(NC(=O)CCC(=O)c2cccs2)n1`, for which the “hERG current change (%, negative = inhibition) at 10uM” value was 12%.
`Cc1c(CN2CCC(n3nccc3NC(=O)c3cccc(F)c3)CC2)cnn1C`: the “hERG current change (%, negative = inhibition) at 10uM” value is given as 9%.
Take `O=[N+]([O-])c1ccccc1OCCCCN1CCCCC1`: the “hERG current change (%, negative = inhibition) at 10uM” value worked out at -32.2%.
With `COC(=O)c1c(NC(=O)CCS(=O)(=O)c2ccccc2)sc2c1CCN(C)C2.Cl` the figure was -48%; with `O=C(c1ccco1)N1CCN(c2cccc(Cl)c2)CC1`, -11.5%; with `COc1ccc(C2=NN(CCC(=O)NCc3ccc4c(c3)OCO4)C(=O)CC2)cc1`, -18.8%.
As to `CCOc1cc(/C=N/n2cnnc2)ccc1OS(=O)(=O)c1ccc(C)cc1`, the “hERG current change (%, negative = inhibition) at 10uM” value is -50.5%.
For the compound `O=C(CSc1nnc2scc(-c3ccccc3)n12)Nc1nsc(-c2ccccc2)n1`, the “hERG current change (%, negative = inhibition) at 10uM” value is -40.1%.
Under `O=C(CSc1nc2ccccc2c(=O)n1CC1CCCO1)Nc1ccccc1Cl` (centres unmarked) stands -22.1%; under `O=C(NCCCN1CCOCC1)c1cc(-c2cccs2)on1`, -15.7%.
Under `CC1(c2ccccc2)NC(=O)N(CC(=O)NC(=O)NC2CCCC2)C1=O` (centres unmarked) stands 0.115%; under `Cn1c(CCNC(=O)c2ccco2)nc2cc(NS(=O)(=O)c3ccccc3)ccc21`, -6.01%; under `CN(CC1CCCN(CCc2ccc(F)cc2)C1)C(=O)CCC(F)(F)F` (centres unmarked), -63%.
With `CCOc1ccccc1C(=O)N1CCC(C(=O)c2ccc(F)cc2)CC1` the figure was -25.2%.
For `O=C(Nc1nnc(Cc2ccccc2)s1)Nc1ccccc1F`, the “hERG current change (%, negative = inhibition) at 10uM” value was 11.1%.
Take `NS(=O)(=O)c1cc(C(=O)O)cc(N2CCCC2)c1Oc1ccccc1`: the “hERG current change (%, negative = inhibition) at 10uM” value is recorded as 0.0774%.
Under `COCCn1nnnc1C(c1ccc(Cl)cc1)N1CCSCC1.Cl` (centres unmarked) stands -51.9%.
As to `Cc1cc(NC(=O)COC(=O)CC2CCCC2)c([N+](=O)[O-])cc1C`, the “hERG current change (%, negative = inhibition) at 10uM” value was determined as 9.34%.
With `O=C(Cc1ccccc1)Nc1cccc(S(=O)(=O)N2CCCCCC2)c1` the figure was -49.1%.
With `O=C(O)CC1Sc2nnc(COc3ccc(Cl)cc3)n2N=C1c1ccccc1` (centres unmarked) the figure was 21.2%; with `CCC(CC)C(=O)c1c[nH]c(C(=O)O)c1`, 19.6%; with `CCN(CC)S(=O)(=O)c1ccc(NC(=O)CSc2ncnc3ccccc23)cc1`, -8.71%.
For `O=C(C1=C[C@@H](C2CCCCC2)C[C@@H](OCCCCO)O1)N1CCN(Cc2ccc3c(c2)OCO3)CC1`, the “hERG current change (%, negative = inhibition) at 10uM” value is on record as -45.1%.
With `O=C(Nc1ccc2c(c1)OCCO2)C1CCN(C(=O)c2ccc(F)cc2)CC1` the figure was 3.73%; with `Cc1c(NC(=O)CSc2nnnn2-c2ccc(C(=O)O)cc2)c(=O)n(-c2ccccc2)n1C`, 20.8%; with `Cc1ccc2nc3nc(NCC4CCCO4)c(C(=O)NC4CCCCC4)cc3c(=O)n2c1` (centres unmarked), -78.1%.
Under `CCC1CCCCN1CCCNC(=O)C1CCCN(c2nn3c(=O)cc(C)nc3s2)C1` (centres unmarked) stands 12.2%; under `CCCn1c(SCC(=O)Nc2nc3c(s2)CCCC3)nc2c1c(=O)n(C)c(=O)n2C`, -1.39%.
Under `O=C(NCc1c(Cl)cccc1Cl)c1ccc2nnsc2c1` stands 8.96%; under `CCc1ccc(CCC(=O)Nc2ccc(C)c(C)c2)o1`, -20.8%; under `COc1ccc(S(=O)(=O)N2CCC3(CC2)CC(=O)c2ccccc2O3)cc1OC`, 11.6%.
In the case of `Cn1c(CS(=O)Cc2c(Cl)cccc2Cl)nnc1SCc1ccc(Cl)cc1` (centres unmarked), the “hERG current change (%, negative = inhibition) at 10uM” value is given as -56.2%.
